High-throughput results (PubChem)
Rows were chosen to be rich in hits. Some 5.8% of all compounds tested hit in one or more screens of this group.
RORg inh = qHTS for inhibitors of ROR gamma transcriptional activity; Potency, µM (titrated, usually from 53.6 µM), usual class: inhibitors; Drosophila S2 Gal4-RORgamma UAS-luciferase reporter, 20 h; 310,000 tested, 5.4% active; further: nearly all actives have a fitted effect of over 60% in size
Target sequence (P51450 whole entry, looked up, the tested form may be a part): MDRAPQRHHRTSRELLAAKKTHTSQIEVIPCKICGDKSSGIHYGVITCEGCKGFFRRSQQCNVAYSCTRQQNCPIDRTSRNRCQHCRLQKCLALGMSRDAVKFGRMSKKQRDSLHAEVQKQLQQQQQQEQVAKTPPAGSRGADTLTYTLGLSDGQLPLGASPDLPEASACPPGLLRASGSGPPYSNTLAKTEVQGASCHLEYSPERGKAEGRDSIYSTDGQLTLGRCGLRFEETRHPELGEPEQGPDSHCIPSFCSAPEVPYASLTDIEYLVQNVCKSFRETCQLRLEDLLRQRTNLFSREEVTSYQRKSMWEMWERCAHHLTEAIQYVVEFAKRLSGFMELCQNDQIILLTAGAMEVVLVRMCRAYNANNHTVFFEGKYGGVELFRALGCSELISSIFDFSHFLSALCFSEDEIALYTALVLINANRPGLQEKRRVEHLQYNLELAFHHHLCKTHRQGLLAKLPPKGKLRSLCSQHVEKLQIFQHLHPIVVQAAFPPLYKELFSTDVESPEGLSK
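Schneider cells (Drosophila), stable Gal4 DBD–ROR gamma + UAS-luc; 1 hr cmpd preincubation; Cu2+ induction 700 uM final; 20 hr ambient; luminescence.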
TRPV1 potentiator = HTS Assay for Compounds that Act as Potentiators of the Vanilloid Receptor 1; Transient receptor potential cation channel subfamily V member 1 (Homo sapiens), Q8NER1; TRPV1-expressing cells, Fluo-8 calcium influx, capsaicin EC20 potentiation; potentiation, % at 8.33 µM; 320,000 tested, 0.02% active; AID 540277, 2011; in the data active means potentiation above about 80%; inconclusive means between about 30% and that limit
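Fluo-8 calcium influx in TRPV1-expressing cells, kinetic read (ex 480/em 520 nm). Compound added and read 3 min for agonist activity, followed by capsaicin at EC20 final and 2 min further read for enhancement.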
TRPV1 agonist = HTS Assay for Compounds that Act as Agonists of the Vanilloid Receptor 1; Transient receptor potential cation channel subfamily V member 1 (Homo sapiens), Q8NER1; TRPV1-expressing cells, Fluo-8 calcium influx, agonist mode; activation, % at 8.33 µM; 320,000 tested, 0.19% active; in the data active means activation above about 80%; inconclusive means between about 30% and that limit
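Fluo-8 calcium influx in TRPV1-expressing cells, kinetic read (ex 480/em 520 nm). Compound added and read 3 min for agonist activity, followed by capsaicin at EC20 final and 2 min further read for enhancement.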
uPA generation = qHTS for Inhibitors of Cell Surface uPA Generation; AID 540303, 2011; Potency, µM (titrated, usually from 38.3 µM), usual class: inhibitors; 330,000 tested, 0.31% active; cell surface uPA generation assay, qHTS; active means well fitted inhibition curve with a large enough effect; inconclusive means small, poorly fitted or top-dose-only effect; inactive means no such curve, though single readings can be large or run the other way; tested in mouse RAW 264.7 cells; further: nearly all actives have a fitted effect of over 55% in size
Gal4-VP16 FLuc = VP16 counterscreen qHTS for inhibitors of ROR gamma transcriptional activity | AID 2546, 2010 | Drosophila S2 Gal4-VP16 UAS-luciferase, luminescence, 20 h | 310,000 tested, 3.5% active | Potency, µM (titrated, usually from 53.6 µM), actives largely listed as inhibitors;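 further: Gal4-VP16 expression switched on by copper sulfate through the metallothionein promoter; nearly all actives have a fitted effect of over 50% in size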
Of the large screens only hits and unclear results are named; the others gave an inactive call. Unless noted, the call rests on the fitted dose curve; in most records, active means well fitted curve in the direction sought with a large enough effect; inconclusive means small, poorly fitted or top-dose-only effect, or another doubt; inactive means no such curve, though single readings can be large; an effect the other way counts as inactive or inconclusive.

C/C(Cn1nnc([N+](=O)[O-])n1)=N\NC(=O)c1ccc(O)cc1O	RORg inh 0.5µM, TRPV1 agonist inconclusive, Gal4-VP16 FLuc 2.8µM
CC(C)(C)OC(=O)CC[C@@H](C(=O)NCCCCCCCCCCC(=O)N1CCN(C(=O)OC(C)(C)C)CC1)n1cc(CCCCCNC(=O)OC(C)(C)C)nn1	none (no result: RORg inh, Gal4-VP16 FLuc)
CCCCc1ccc(NC(=S)Nc2cccnc2)cc1	RORg inh 13µM, Gal4-VP16 FLuc 13µM
CCOc1cc(C(=S)N2CCCCC2)ccc1OS(=O)(=O)c1ccc(Br)cc1	RORg inh 7.1µM (no result: uPA generation)
Cc1cc(C(=O)CN2CCC(C)CC2)c(C)n1-c1ccc(F)cc1	RORg inh 10µM, Gal4-VP16 FLuc inconclusive
Cc1cccc(/C=C2\CCC(=C3SCCCS3)C2=O)c1	RORg inh 0.28µM, Gal4-VP16 FLuc 3.5µM
O=C(Nc1ccc(OCC(F)(F)C(F)F)c(C(F)(F)F)c1)c1ccccc1O	RORg inh 7.94µM
COc1ccc(OC)c(/C=N/NC(=S)NCCc2ccccc2)c1	RORg inh 40µM, TRPV1 potentiator inconclusive, Gal4-VP16 FLuc 11µM
O=C1c2ccccc2CC[C@H]1CNCCc1ccc(O)cc1	RORg inh 14µM, Gal4-VP16 FLuc 11µM (no result: TRPV1 potentiator, TRPV1 agonist, uPA generation)
Cc1cc(C)cc(OCC(=O)OCC(=O)c2c(N)n(C)c(=O)n(C)c2=O)c1	none
Cc1ccsc1/C=N/Nc1nc(Cl)c(Cl)cc1Cl	none
N#C/C(=C\Nc1ccccc1O)c1nc2ccccc2o1	RORg inh inconclusive, TRPV1 agonist inconclusive, Gal4-VP16 FLuc 3.5µM
Fc1ccccc1N=C1NN=C(c2ccccc2)CS1	RORg inh inconclusive
COc1cccc(/C=N/N=C(\N)c2nonc2N)c1O	RORg inh 0.1µM, Gal4-VP16 FLuc 0.631µM
Cc1cc(N2CCOCC2)nc2ccc(NC(=S)NCc3ccc4c(c3)OCO4)cc12	RORg inh 22µM, Gal4-VP16 FLuc inconclusive
Cc1ccc(NC(=O)c2ccccc2NS(=O)(=O)c2ccc(Cl)s2)cc1	RORg inh inconclusive, TRPV1 potentiator inconclusive, Gal4-VP16 FLuc 20µM
CCCCCC(O)c1ccc([C@H]2CCC(=O)[C@@H]2CCCCCCC(=O)O)cc1 (stereo partly specified)	none (no result: TRPV1 potentiator, TRPV1 agonist, uPA generation)
N#Cc1cc([N+](=O)[O-])ccc1NC(=O)CSc1n[nH]c(=O)[nH]c1=O	none (no result: RORg inh, TRPV1 potentiator, TRPV1 agonist, Gal4-VP16 FLuc)
Cc1cccc(NC(=S)NC2CCCC2)c1C	RORg inh 7.1µM, Gal4-VP16 FLuc 7.1µM
CC(C)NC(=S)NN=C1CCC(c2ccccc2)CC1 (stereo unspecified)	RORg inh 5.62µM, Gal4-VP16 FLuc 11.2µM
Cc1nnc(C)n1/N=C/c1cc(Br)cc(Br)c1O	RORg inh inconclusive, Gal4-VP16 FLuc inconclusive
CCC(C)c1ccccc1NC(=S)NC(=O)c1ccco1 (stereo unspecified)	RORg inh 3.5µM, TRPV1 agonist inconclusive, Gal4-VP16 FLuc 3.2µM
Cc1[nH]n2c(=O)cc(-c3ccc([N+](=O)[O-])cc3)nc2c1-c1ccccc1	none (no result: RORg inh, TRPV1 potentiator, TRPV1 agonist, Gal4-VP16 FLuc)
CCN1CNC(=S)N(Cc2ccccc2)C1	RORg inh 16µM, Gal4-VP16 FLuc inconclusive
Cc1ccc(Cl)cc1-n1ncc2c(NNC(=O)c3ccco3)ncnc21	RORg inh inconclusive
c1ccc(CN2CCN(C3=Nc4cccc5cccc3c45)CC2)cc1	RORg inh inconclusive
Cc1ccccc1N=C1NC(=O)CC(c2ccccc2)S1 (stereo unspecified)	RORg inh 8.9µM, Gal4-VP16 FLuc inconclusive
COc1ccc(C(=O)NC(=S)Nc2ccc(CN3CCOCC3)cc2)cc1Br	RORg inh 7.1µM, Gal4-VP16 FLuc 18µM
CCC(=O)NC(c1cccs1)c1cc([N+](=O)[O-])c2cccnc2c1O (stereo unspecified)	RORg inh 3.2µM, Gal4-VP16 FLuc 5µM
O=C(COc1cccc2cccnc12)N1CCc2ccccc21	none
O=C(CCNC(=O)c1ccc(Cl)cc1)Nc1ccc(S(=O)(=O)N2CCCCC2)cc1	none (no result: RORg inh, Gal4-VP16 FLuc)
COc1ccc2c(c1)[C@H]1[C@H](CO2)[C@H](c2ccccc2)[C@]2(C)C(=O)N[C@H](C)C(=O)N12	none (no result: RORg inh, Gal4-VP16 FLuc)
C=CCN=c1scc(C)n1/N=C/c1ccc(O)c(O)c1	RORg inh 18µM, uPA generation inconclusive
Cc1c(Cl)sn(-c2ccc(Cl)cc2)c1=O	RORg inh 1.58µM, Gal4-VP16 FLuc 2.82µM
C=CC[n+]1c(-c2ccc(OCC)cc2)csc1NNC(=O)Nc1ccccc1	RORg inh 15.8µM, TRPV1 potentiator inconclusive, uPA generation inconclusive, Gal4-VP16 FLuc inconclusive
Cc1ccc(OCCNS(=O)(=O)c2ccc(N3CCCC3=O)cc2)cc1	RORg inh inconclusive, Gal4-VP16 FLuc 13µM
COC(=O)C1=C[C@@H](C(=O)OC)C2C3=C(C(=O)[C@]2(CC(C)C)NC(=O)c2ccccc2)[C@H](C)n2c(=O)n(C)c(=O)n2[C@@H]3C1 (stereo partly specified)	none (no result: TRPV1 potentiator, TRPV1 agonist, uPA generation)
CCC(C)[C@H](NC(=O)N1CCC(Cc2ccccc2)CC1)C(=O)O (stereo partly specified)	none
CSCCC(NS(=O)(=O)c1ccccc1F)C(=O)NCc1cccs1 (stereo unspecified)	none (no result: RORg inh, Gal4-VP16 FLuc)
CCc1ccc(CNC(=O)CCc2nnc(Cc3cccc(C(F)(F)F)c3)o2)nc1	none
CCOC(=O)[C@H]1[C@H]2COc3ccc(OC)cc3[C@@H]2N2C(=O)c3cc(OC)ccc3NC(=O)[C@@]12C	TRPV1 agonist 97.1 (no result: RORg inh, Gal4-VP16 FLuc)
O=C(CCC(=O)Nc1ccc(F)cc1)N/N=C/c1ccccc1O	RORg inh 14µM
CC1CCc2onc(C(=O)NCc3ccco3)c2C1 (stereo unspecified)	none
COCCCNc1nc2c(c(=O)n(C)c(=O)n2C)n1Cc1cccc(OC)c1	RORg inh inconclusive, Gal4-VP16 FLuc inconclusive
COc1cccc2sc(Nc3nnc(-c4ccc(F)cc4)o3)nc12	RORg inh 2.2µM, TRPV1 potentiator inconclusive, uPA generation 5.6µM, Gal4-VP16 FLuc 5µM
O=C(O)c1ccc(COc2ccccc2/C=C2\NC(=O)N(Cc3ccccc3F)C2=O)cc1	none
Cc1cccc(/C(N)=N/OC(=O)c2cccs2)c1	RORg inh 8.91µM, Gal4-VP16 FLuc inconclusive
C[C@H](NC(=O)c1nc[nH]c1C(=O)NCC(=O)OCc1ccccc1)C(=O)OCc1ccccc1	RORg inh inconclusive
CC(C)CNc1nc(=S)nc(N(C)C)[nH]1	RORg inh 1.8µM, Gal4-VP16 FLuc 4.5µM (no result: uPA generation)
CC(C)(C)C1CCc2onc(C(=O)Nc3cnn(Cc4ccc(F)cc4)c3)c2C1 (stereo unspecified)	RORg inh inconclusive, Gal4-VP16 FLuc 15.8µM (no result: uPA generation)
Cc1ccc(CN2CCNC(=O)C2CC(=O)NCCCn2ncc3ccccc32)o1 (stereo unspecified)	Gal4-VP16 FLuc inconclusive
CC(C)CC(=O)N1CCN(c2ccc([N+](=O)[O-])cc2Cl)CC1	RORg inh inconclusive
COc1ccc(COc2cc(-c3cccc(OC)c3)nc3ccc(NC(C)=O)cc23)cc1	none
Cc1cc(C)c2ccc(/C=N/O)nc2c1O	RORg inh 3.2µM, Gal4-VP16 FLuc 6.3µM
Cc1cccc(OCc2n[nH]c(=S)n2Cc2ccccc2)c1	RORg inh 2µM, Gal4-VP16 FLuc inconclusive
O=C(Nc1ncc(Cc2cccc(Cl)c2)s1)C1=NCCN1	RORg inh 2.5µM, Gal4-VP16 FLuc 5µM
COc1ccccc1-c1oc2ccccc2c1C#CC1(O)CCCCC1	none (no result: RORg inh, TRPV1 potentiator, TRPV1 agonist, Gal4-VP16 FLuc)
CCCc1nc(Nc2nc3ccccc3o2)nc(C)c1C(=O)OCC	RORg inh 6.31µM, Gal4-VP16 FLuc inconclusive (no result: uPA generation)
